In PubChem BioAssay (NCATS):
Inconclusive results are not listed. Active and inactive are the calls of the source. The call rests on the fitted dose curve; in most records, active means well fitted inhibition curve with a large enough effect; inconclusive means small, poorly fitted or top-dose-only effect; inactive means flat fitted curve, though single readings scatter.

Tests used:
Assay in all cases: qHTS profiling for inhibitors of Plasmodium falciparum proliferation (AID 504749); further: nearly all actives have a fitted effect of over 60% in size
Conditions in all cases: P. falciparum in erythrocytes, SYBR Green DNA, 72 h; series mostly up to 28.7 µM
[1] = system: CP297
In short: (§1)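 P. falciparum-infected erythrocytes (0.3% parasitemia, 2.5% hematocrit final) were exposed to compounds for 72 h at 37 C in 5% CO2, then lysed with SYBR Green buffer overnight at room temperature; parasite DNA fluorescence was normalized to artemisinin and DMSO controls.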

[2] = system: CP305
In short: as §1

[3] = system: CP315
In short: as §1

[4] = system: CP325
In short: as §1

[5] = system: CP329
In short: as §1

[6] = system: CP335
In short: as §1

[7] = system: DFO2036
In short: as §1

[8] = system: DIV14
In short: as §1

[9] = system: DIV17
In short: as §1

[10] = system: DIV30
In short: as §1

[11] = system: Dd2
In short: as §1

[12] = system: ECU
In short: as §1

[13] = system: FAB9
In short: as §1

[14] = system: GB4
In short: as §1

[15] = system: HB3
In short: as §1

[16] = system: ICS
In short: as §1

[17] = system: JCK
In short: as §1

[18] = system: N140
In short: as §1

[19] = system: P93_24
In short: as §1

[20] = system: P94_40
In short: as §1

Measured: Potency

O=C(O)c1ccc(NC(=O)[C@H](Cc2ccc(O)cc2)NC(=O)c2ccccc2)cc1
inactive: all assays above

Oc1cc(O)cc(O)c1
inactive: all assays above

COc1cc(S(C)=O)ccc1-c1nc2ncccc2[nH]1 (stereo not drawn)
inactive: all assays above

CN1c2c(nc(N)[nH]c2=O)NCC1CNc1ccc(C(=O)NC(CCC(=O)O)C(=O)O)cc1 (stereo not drawn)
inactive: all assays above

CCC(C)[C@@H](N)C(=O)O (stereo partly drawn)
inactive: all assays above

C/C=C/C=C/C(=O)O
not listed: [19]
inactive: all other assays above

CC1CCCCN1CCCOC(=O)c1ccccc1 (stereo not drawn)
not listed: [14]
inactive: all other assays above
